Test results published in PubChem BioAssay AID1645853 (Buhrlage Lab, Dana-Farber Cancer Institute and Novartis …, 2021).
About 2,000 (4.3%) of roughly 47,000 compounds were called active. Shown is part of a subset that was picked to be rich in actives. Unmarked numbers belong to inactive results. Cut-off read from the data, not from the text of the source: active = inhibition above about 30%; inactive = the rest.

Biological target: Ubiquitin carboxyl-terminal hydrolase 8 (Homo sapiens) (UniProt P40818)
Assay: inhibitors of human USP8 deubiquitinase (AID 1645853)
Settings: purified USP8, Ub-rhodamine cleavage fluorescence, 30 min; at 20 µM; hits give high values

Sequence of Ubiquitin carboxyl-terminal hydrolase 8 (Homo sapiens) (P40818 whole entry, looked up): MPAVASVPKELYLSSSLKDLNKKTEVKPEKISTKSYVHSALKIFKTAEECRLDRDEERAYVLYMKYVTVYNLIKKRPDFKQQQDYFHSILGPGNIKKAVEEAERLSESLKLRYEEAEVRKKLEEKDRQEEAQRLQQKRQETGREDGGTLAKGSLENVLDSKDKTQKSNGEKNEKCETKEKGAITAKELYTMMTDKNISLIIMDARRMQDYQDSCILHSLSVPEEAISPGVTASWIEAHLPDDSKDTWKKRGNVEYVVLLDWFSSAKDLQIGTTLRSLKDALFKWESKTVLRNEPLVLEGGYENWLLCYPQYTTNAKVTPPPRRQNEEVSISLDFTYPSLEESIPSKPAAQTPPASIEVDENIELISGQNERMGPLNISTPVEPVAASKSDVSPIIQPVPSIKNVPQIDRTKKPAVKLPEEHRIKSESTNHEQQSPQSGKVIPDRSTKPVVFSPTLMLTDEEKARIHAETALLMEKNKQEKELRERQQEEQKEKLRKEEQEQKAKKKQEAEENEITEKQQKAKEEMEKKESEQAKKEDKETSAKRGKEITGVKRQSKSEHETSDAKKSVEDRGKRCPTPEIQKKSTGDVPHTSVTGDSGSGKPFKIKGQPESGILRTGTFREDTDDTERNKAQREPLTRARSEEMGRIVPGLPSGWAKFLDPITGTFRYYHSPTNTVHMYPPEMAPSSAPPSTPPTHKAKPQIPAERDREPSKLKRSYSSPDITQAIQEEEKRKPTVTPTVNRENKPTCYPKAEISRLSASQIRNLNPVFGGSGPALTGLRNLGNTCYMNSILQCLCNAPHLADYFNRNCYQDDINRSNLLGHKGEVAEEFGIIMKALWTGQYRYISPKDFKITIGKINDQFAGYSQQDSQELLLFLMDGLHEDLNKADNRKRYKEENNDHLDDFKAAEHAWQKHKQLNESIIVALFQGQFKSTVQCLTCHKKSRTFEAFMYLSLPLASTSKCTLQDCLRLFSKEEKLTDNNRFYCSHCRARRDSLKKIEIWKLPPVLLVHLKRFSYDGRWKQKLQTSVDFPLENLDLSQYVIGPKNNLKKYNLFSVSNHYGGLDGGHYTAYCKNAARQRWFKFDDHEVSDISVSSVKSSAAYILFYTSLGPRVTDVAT

Row | SMILES | inhibition
1 | Nc1nc(N2CCCC2)nc2c1CCN(Cc1ccc3ncccc3c1)C2 | -7.44%
2 | COc1cccc(CNC(=O)c2ccc3c(=O)nc4c(-c5ccccc5)n[nH]n4c3c2)c1 | 71.8% (active)
3 | Cc1ccc(N2CCCS2(=O)=O)cc1NC(=O)Cc1ccc(Cl)cc1 | 15.3%
4 | CCOC(=O)c1cc2c(ccn2C)n1CC(=O)N1CCC(C)CC1 | -57.3%
5 | Cc1ccc(NC(=O)Cc2sc(Nc3ccc(C)cc3)nc2O)cc1 | 35.4% (active)
6 | CCC(Cc1ccccc1)NS(=O)(=O)c1ccc2c(c1)NC(=O)CS2 (centres undefined) | 3.6%
7 | CC(C)N(C(=O)CSc1nc2ccc([N+](=O)[O-])cc2s1)C(C)C | 49.5% (active)
8 | O=C(COc1ccccc1)Nc1cnc(-c2cccc(Cl)c2)nc1 | 60.7% (active)
9 | O=C(CSc1ncn[nH]1)NCc1ccc2c(c1)OCO2 | 19.2%
10 | O=C(COc1cccc2ccc(N3CCC(Cc4ccccc4)CC3)nc12)NCc1ccc(F)cc1 | 65.7% (active)
11 | CC(C)NS(=O)(=O)c1ccc(NC(=O)c2cccnc2)cc1 | 4.16%
12 | Cc1nc(CC(=O)Nc2ccc(F)c(F)c2)sc1C(=O)NC1CC1 | 10.3%
13 | CCOC(=O)c1cc2c(ccn2C)n1CC(=O)Nc1ccc2c(c1)OCCO2 | 32.8% (active)
14 | CC(C)NC(=O)c1cccc(-n2cnnn2)c1 | -259%
15 | CCC(Oc1ccccc1)C(=O)NCc1ccc2c(c1)OCO2 (centres undefined) | -79.7%
16 | COc1cc(C(=O)N(c2ccccn2)C2CCCCC2)cc(OC)c1OC | -3.54%
17 | Cc1nc(-c2ccccc2)sc1-c1nc(-c2ccccc2)ncc1S(=O)(=O)c1ccccc1 | 63.3% (active)
18 | O=C(NCCc1ccccc1)N1CCC(n2c(=O)[nH]c3cncnc32)C1 (centres undefined) | 5.93%
19 | O=C(Cc1ccccc1Cl)Nc1ccc(N2CCOCC2)cc1 | 51.8% (active)
20 | Cc1nn(-c2ccccc2)c(C)c1S(=O)(=O)N1CCN(c2ccccn2)CC1 | -28.5%
21 | CC1(C)CC(=O)c2ccc(OCC(=O)Nc3ccccc3)cc2O1 | 5.38%
22 | O=S(=O)(Nc1ccc2[nH]ncc2c1)c1ccccc1Cl | 47% (active)
23 | O=C(NCCc1ccccc1)c1ccc2c(=O)n(Cc3ccco3)c(=O)n(Cc3cccc([N+](=O)[O-])c3)c2c1 | 83.9% (active)

Row | SMILES | inhibition
24 | Cc1ccc(-c2cc(C(F)F)n3ncc(C(=O)NCC(C)C)c3n2)cc1 | 25.9%
25 | CC(C)CCNC(=O)C1(C)Cn2c(cc3ccccc32)C(=O)N1Cc1ccccc1F (centres undefined) | 0.22%
26 | COc1ccc(NC(=O)CSc2cn(CC(=O)N3CCCC3)c3ccccc23)cc1 | -38.7%
27 | O=S(=O)(Cc1nnc(-c2cc(Cl)cc(Cl)c2)o1)c1ccc(Cl)cc1 | 45.6% (active)
28 | O=C(Cc1cccc(F)c1)NC1(c2nc(C3CC3)no2)CCCCC1 | 5.33%
29 | COc1ccc(C(=O)N2CCc3cc4ccccc4nc32)cc1OC | -4.03%
30 | O=c1c2c(ncn2C2CCCC2)n(Cc2ccccc2)c(=O)n1Cc1ccccc1 | 1.24%
31 | CC1(C)Cc2c(c(-c3ccco3)nc3sc4c(SCCCc5ccccc5)ncnc4c23)CO1 | 75.7% (active)
32 | CCS(=O)(=O)N1CC(=O)N(c2cccc(OC)c2)C(C)(C(=O)NCc2ccccc2)C1 (centres undefined) | -0.355%
33 | COc1ccc(CNC(=O)CSc2nnc3c4ccccc4nc(-c4ccco4)n23)cc1 | -1.03%
34 | O=C(COC(=O)c1ccc(F)cc1)NC1CCCc2ccccc21 (centres undefined) | 7.36%
35 | CC(=O)N1Cc2ccccc2OC2(CCN(CC(=O)Nc3cccc(C)c3C)CC2)C1 | -15.9%
36 | O=C(CN1CCC(c2nc(-c3ccccc3)no2)CC1)Nc1ccccc1 | 3.46%
37 | CCCCN(c1ccccc1)S(=O)(=O)c1cccc(C(=O)OCC(=O)NCc2ccc3c(c2)OCO3)c1 | 22.8%
38 | CC1[C@@H]2[C@@H](C(=O)N3CCOCC3)C[C@H](CN1S(=O)(=O)N(C)C)N2Cc1ccccc1 (some centres undefined) | 0.42%
39 | CCc1cccc(C)c1NC(=O)Cn1nc2ccc(C(=O)NCc3ccccc3)cn2c1=O | 74.5% (active)
40 | O=C(NCc1ccccc1)c1c(O)c2cnn(Cc3ccccc3)c2[nH]c1=O | 0.46%
41 | CC(C)(C)NC(=O)CSc1nc2[nH]c(=O)cc(O)c2s1 | -9.23%
42 | N#Cc1cccc(S(=O)(=O)N2CCC3(CC2)OC(=O)Nc2ccccc23)c1 | 10.6%
43 | O=S1(=O)c2ccccc2C(Oc2ccccc2)CN1CCO (centres undefined) | -13.4%
44 | O=C(C1Cc2ccccc2CN1S(=O)(=O)c1ccc2c(c1)OCCO2)N1CCCC1 (centres undefined) | 1.43%
45 | Cc1noc(-c2cccn(Cc3cc(F)ccc3F)c2=O)n1 | 2.57%
46 | COc1ccc(C2CC(=O)c3cnc(NCc4ccco4)nc3C2)c(OC)c1 (centres undefined) | -0.335%

Row | SMILES | inhibition
47 | COCCNC(=O)c1ccc2nnc3ncn(C(C)C)c3c2c1 | -31.7%
48 | CNC1C(OC2C(OC3C(O)C(O)C(OC(N)=O)C(O)C3N=C(N)N)OC(C)C2(O)CO)OC(CO)C(O)C1O (centres undefined) | 0.384%
49 | CNC(=O)N1C[C@H]2C[C@H](C(=O)Nc3ccc4c(c3)OCO4)[C@@H](C1)O2 | 37% (active)
50 | CCOC(=O)c1cc2c(ccn2-c2ccc(F)cc2)n1Cc1ncc(C)c(OC)c1C | 3.2%
51 | CC1Oc2ccccc2N(Cc2nc(-c3cccc(F)c3)no2)C1=O (centres undefined) | -3.17%
52 | COc1ccc2c(c1)c(N1CCCC1=O)c(C(=O)NCc1ccccn1)n2C | -0.85%
53 | COc1cccc(S(=O)(=O)N2CCC(n3cnnc3C3CC3)CC2)c1 | 1.34%
54 | COc1ccc(NC(=O)Cc2noc(-c3cccc(OC)c3)n2)cc1 | 50.5% (active)
55 | CC1(C)CCC2(C(=O)O)CC[C@]3(C)C(=CC[C@@H]4[C@@]5(C)CCC(O)C(C)(C)[C@@H]5CC[C@]43C)C2C1 (some centres undefined) | 4.43%
56 | O=C(NC1CC2(CCOCC2)Oc2ccccc21)c1[nH]ncc1Cl (centres undefined) | 3.95%
57 | O=C(NCc1ccccc1)c1nc[nH]c1C(=O)NCc1cccc(C(F)(F)F)c1 | -114%
58 | Cn1c2c(c(=O)n(C)c1=O)C(c1cccc(Cl)c1Cl)CC(=O)N2 (centres undefined) | -0.255%
59 | CC(=O)Nc1ccc(S(=O)(=O)NCc2cn3ccccc3n2)cc1 | -7.51%
60 | Cc1cc(C)cc(NC(=O)c2cnc3sc4c(n3c2=O)CCCC4)c1 | 3.8%
61 | Cc1cc(F)ccc1NC(=O)c1cc(C2CC2)n2nccc2n1 | -4.45%
62 | CC1=C(C(=O)Nc2ccccc2)C(c2ccc(OCc3c(Cl)cccc3Cl)cc2)n2ncnc2N1 (centres undefined) | -1.68%
63 | COc1cc(C2CCN(S(=O)(=O)c3cccc(C#N)c3)CC2)on1 | -4.99%
64 | COc1ccc2nc3c(cc2c1)CN(Cc1ccccc1)C(=O)O3 | 20.1%
65 | O=C(NC1CCN(Cc2ccccc2)CC1)c1cn2c(n1)CCCC2 | -18.5%
66 | CC(=O)N1CCc2cc(S(=O)(=O)Nc3ccccc3N3CCN(C)CC3)ccc21 | -8.86%
67 | Cc1ccc2c(c1)CN(S(C)(=O)=O)CC1(CCN(CC(=O)N3CCCCC3)CC1)O2 | 0.0399%
68 | COc1ccc(CN2Cc3ccccc3OC3(CCC(CO)CC3)C2)c(F)c1 (centres undefined) | -66.5%
69 | O=C(c1cnccn1)N1CC(C(=O)N2CCCC2)C1 | 0.517%

Row | SMILES | inhibition
70 | Fc1ccc(-n2cc(-c3ccccc3)c3c(NCc4ccco4)ncnc32)cc1 | 5.27%
71 | O=C(CSc1ccc2nnc(-c3ccccc3)n2n1)N1CCCc2ccccc21 | 29.4%
72 | COc1ccc(-c2ocnc2C(=O)NCc2ccc(OC)c(OC)c2)cc1 | 3.07%
73 | CN1CC(c2nc3ccccc3n2Cc2ccccc2)CC1=O (centres undefined) | -1.18%
74 | CCC(C)[C@H](NC(=O)[C@@H]1Cc2c([nH]c3ccccc23)C2c3ccccc3C(=O)N21)C(=O)NCCc1ccccc1 (some centres undefined) | -10.4%
75 | C#CCOc1ccc2ccccc2c1CN1CCc2ccccc2C1 | 41.1% (active)
76 | CN(c1ccccc1)c1nc(=O)n(CC(=O)Nc2ccc3c(c2)OCCO3)c2ccccc12 | -40.3%
77 | Nc1cccc(C(=O)CC2(O)C(=O)N(CCc3ccccc3)c3ccccc32)c1 (centres undefined) | -96.8%
78 | CCCN1CCN(c2ccc(C(=O)O)cc2NS(=O)(=O)c2cc(F)ccc2F)CC1 | 84.9% (active)
79 | CC(c1ccccc1)n1c(CCCNC(=O)C2CCCCC2)nc2ccccc21 (centres undefined) | -8.43%
80 | CCn1c(-c2ccccc2)c(C(=O)COC(=O)C(NC(=O)c2ccccc2)C(C)C)c2ccccc21 (centres undefined) | 13.1%
81 | CC(C)OC(=O)c1cc2c(ccn2-c2ccc(F)cc2)n1Cc1ccccn1 | 64% (active)
82 | COc1cccc(NC(=O)c2nnn(Cc3nc(-c4cccc(C)c4)oc3C)c2N)c1 | -2.67%
83 | Cc1nn(-c2ccccc2)c2c1C(C(=O)c1ccc(Cl)s1)CC(=O)N2 (centres undefined) | 10.5%
84 | O=C(Nc1cc(Cl)ccc1F)c1cnc(-c2ccccc2)nc1-c1ccncc1 | -14%
85 | O=S(=O)(Nc1ccc(N2CCOCC2)cc1)c1cccc2cccnc12 | -35.6%
86 | CCOC(=O)C1CCN(S(=O)(=O)c2cc3[nH]c4c(c3cc2CC)C(=O)CCC4)CC1 | -25.1%
87 | O=C(/C=C/c1ccc(Cl)cc1)Nc1ccc2c(c1)OCCO2 | -8.51%
88 | Cc1cc(OCC(=O)Oc2ccc(-n3cnnn3)cc2)cc(C)c1Cl | 44.3% (active)
89 | Cc1ccc(N2C(=O)CN(S(=O)(=O)c3ccccc3)CC2(C)C(=O)NCCC(C)C)cc1C (centres undefined) | 6.01%
